Assay results from PubChem BioAssay.
Active and inactive are the calls of the source.

Assays:
Albumin (Bos taurus) = Albumin (Bos taurus) (UniProt P02769); experiment: bovine serum albumin binders on microarray, profiling panel, artefact control for SMM control protein annotation, biochemical, small-molecule microarray, Alexa647 label, 635/667 nm fluorescence (AID 1118); conditions: BSA-A647 binding, fluorescence 635 nm, higher = more signal;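 note: score merges 667 nm emission intensity and signal-to-noise per printed compound spot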
[1] = small-molecule microarray binders of probe aXIP, primary screen, biochemical, NeuroSMM set, 635/667 nm fluorescence (AID 1119); conditions: higher = more signal, called active from +8 up or from −8 down;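 note: probe is the protein aXip251-270 applied at 1 µg/mL to compound-printed slides; binding of probe to printed compounds measured as 667 nm fluorescence plus signal to noise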
[2] = small-molecule binders of probe aNOTCH3, primary screen, biochemical, small-molecule microarray, 635/667 nm fluorescence (AID 1120); conditions: higher = more signal;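 note: probe is a biotin-tagged antibody raised against NOTCH3 rather than NOTCH3 protein; score merges spot fluorescence near 667 nm with spot signal to noise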
[3] = small-molecule binders of probe aNOTCH2, primary screen, biochemical, small-molecule microarray, 635/667 nm fluorescence (AID 1121); conditions: higher = more signal;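 note: score merges feature fluorescence read at 667 nm with its signal to noise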
[4] = target: Carbonic anhydrase 2 (Homo sapiens) (UniProt P00918); experiment: CAII small-molecule binders, profiling panel, biochemical, small-molecule microarray, Alexa647-labelled CAII (AID 1122); conditions: CAII-A647 binding fluorescence, higher = more signal
[5] = COS7 lysate on small-molecule microarray, probe aHis, 635 nm (AID 1123); conditions: COS7 cell lysate, fluorescence, higher = more signal;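 note: z-score combines 667nm fluorescence intensity with signal-to-noise per printed compound spot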
[6] = compound binding in COS7 lysate, probe aLAP1, primary screen, cell lysate, small-molecule microarray (AID 1124); conditions: probe aLAP1, fluorescence, higher = more signal;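 note: lysate comes from COS7 cells expressing LAP1 and is applied at 0.3 µg/mL; score merges spot fluorescence near 667 nm with signal-to-noise over triplicate slides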
Sam68 (KHDRBS1) = experiment: Sam68 small-molecule binders, primary screen, biochemical, small-molecule microarray, 635 nm fluorescence (AID 1125); conditions: small-molecule microarray binding, higher = more signal;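 note: score merges 667 nm channel intensity with signal to noise over triplicate slides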
[7] = test system: Chordin-like protein 2 (CHRDL2); experiment: CHRDL2 small-molecule binders, primary screen, biochemical, small-molecule microarray, 635 nm fluorescence (AID 1126); conditions: small-molecule microarray binding, fluorescence 635 nm; higher = more signal;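 note: printed compound slides probed with Chrdl2 protein at 4 µg/mL for 1 h at 4 C; score merges 667 nm emission intensity with signal to noise over three replicate slides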
[8] = target: Concanavalin-A (Canavalia ensiformis) (UniProt P02866); experiment: ConA small-molecule binders, primary screen, artefact control for SMM control protein annotation, biochemical, small-molecule microarray, Alexa647 label, 635 nm (AID 1127); conditions: ConA-A647 binding fluorescence, higher = more signal;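 note: z combines 667 nm emission intensity with signal-to-noise across three replicate slides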
[9] = anti-His antibody binders, primary screen, artefact control for SMM control protein annotation, biochemical, small-molecule microarray, 635 nm fluorescence (AID 1128); conditions: anti-His Alexa647 antibody binding, higher = more signal;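 note: score merges feature fluorescence with signal-to-noise for each printed compound spot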
[10] = test system: Human papillomavirus type 1a E7 protein (residues 1-88); experiment: HPV1a E7 small-molecule binders, primary screen, biochemical, small-molecule microarray, residues 1-88, 635 nm (AID 1129); conditions: small-molecule microarray binding, fluorescence 635 nm; higher = more signal
[11] = target: Focal adhesion kinase 1 (Homo sapiens) (UniProt Q05397); experiment: small-molecule microarray binders of FAK, primary screen, biochemical, 635/667 nm fluorescence, BSA, DTT (AID 1130); conditions: PTK2 binding, 635 nm fluorescence, higher = more signal;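 note: composite of spot emission at 667 nm and signal to noise over triplicate slides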
[12] = test system: Fibrinogen (Alexa647-labelled); experiment: fibrinogen binders on compound microarrays, profiling panel, artefact control for SMM control-protein annotation, biochemical, small-molecule microarray, 635/667 nm fluorescence (AID 1131); conditions: fibrinogen-A647 binding fluorescence, higher = more signal;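 note: z-score merges 667 nm fluorescence with per-spot signal-to-noise over triplicate slides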
[13] = target: Follistatin (Homo sapiens) (UniProt P19883); experiment: follistatin binders on small-molecule microarrays, primary screen, biochemical, small-molecule microarray, 635/667 nm fluorescence (AID 1132); conditions: FST binding, 635 nm fluorescence, higher = more signal
[14] = target: Fibroblast growth factor 2 (Homo sapiens) (UniProt P09038); experiment: FGF2 binders on small-molecule microarrays, primary screen, biochemical, small-molecule microarray, 635/667 nm fluorescence (AID 1133); conditions: small-molecule microarray binding, FGF2, fluorescence 635/667; higher = more signal
[15] = mitochondrial membrane potential change in A549 cells, profiling panel, cell-based, JC-1 fluorescence, basal, 24 h, 100 nL (AID 1138); conditions: higher = more signal;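 note: A549 lung adenocarcinoma cells under basal conditions with no added stimulus; test concentration not given here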
Lefty1 = Lefty1 binders on small-molecule microarrays, primary screen, biochemical, small-molecule microarray, 635/667 nm fluorescence (AID 1139); conditions: small-molecule microarray binding, fluorescence 635/667; higher = more signal
[16] = test system: wheat germ agglutinin (Triticum aestivum), Alexa647-labelled; experiment: wheat germ agglutinin binders on compound microarrays, profiling panel, artefact control for SMM control-protein annotation, biochemical, small-molecule microarray, 635/667 nm fluorescence (AID 1140); conditions: WGA-A647 binding, 635 nm fluorescence, higher = more signal;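 note: score merges 667 nm feature emission with signal to noise over triplicate slides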
[17] = target: Luciferin 4-monooxygenase (Photinus pyralis) (UniProt P08659); experiment: firefly luciferase enzyme inhibitors, primary screen, biochemical, luminescence, purified enzyme, 2006 set (AID 1141); conditions: SteadyGlo luminescence, 30 min, higher = more signal, called active from +8 up or from −8 down;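 note: cell-free assay with purified firefly luciferase at 100 ng per well in PBS; test concentration not given here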
Sequence of Luciferin 4-monooxygenase (Photinus pyralis) (P08659 whole entry, looked up): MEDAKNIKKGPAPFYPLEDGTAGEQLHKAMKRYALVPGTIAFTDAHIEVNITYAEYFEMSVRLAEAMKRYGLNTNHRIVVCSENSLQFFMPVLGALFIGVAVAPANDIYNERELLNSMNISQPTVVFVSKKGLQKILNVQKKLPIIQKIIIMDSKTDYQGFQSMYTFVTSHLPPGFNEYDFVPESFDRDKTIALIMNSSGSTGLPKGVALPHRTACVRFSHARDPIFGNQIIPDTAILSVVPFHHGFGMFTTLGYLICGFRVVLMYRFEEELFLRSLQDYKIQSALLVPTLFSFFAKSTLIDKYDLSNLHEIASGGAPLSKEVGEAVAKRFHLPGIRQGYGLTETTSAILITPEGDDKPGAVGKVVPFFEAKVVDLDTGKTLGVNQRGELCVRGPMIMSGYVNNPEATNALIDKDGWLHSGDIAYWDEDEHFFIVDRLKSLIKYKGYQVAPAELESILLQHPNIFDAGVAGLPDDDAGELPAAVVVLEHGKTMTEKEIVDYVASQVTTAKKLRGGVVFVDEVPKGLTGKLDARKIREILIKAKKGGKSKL

Sequence of Focal adhesion kinase 1 (Homo sapiens) (Q05397 whole entry, looked up): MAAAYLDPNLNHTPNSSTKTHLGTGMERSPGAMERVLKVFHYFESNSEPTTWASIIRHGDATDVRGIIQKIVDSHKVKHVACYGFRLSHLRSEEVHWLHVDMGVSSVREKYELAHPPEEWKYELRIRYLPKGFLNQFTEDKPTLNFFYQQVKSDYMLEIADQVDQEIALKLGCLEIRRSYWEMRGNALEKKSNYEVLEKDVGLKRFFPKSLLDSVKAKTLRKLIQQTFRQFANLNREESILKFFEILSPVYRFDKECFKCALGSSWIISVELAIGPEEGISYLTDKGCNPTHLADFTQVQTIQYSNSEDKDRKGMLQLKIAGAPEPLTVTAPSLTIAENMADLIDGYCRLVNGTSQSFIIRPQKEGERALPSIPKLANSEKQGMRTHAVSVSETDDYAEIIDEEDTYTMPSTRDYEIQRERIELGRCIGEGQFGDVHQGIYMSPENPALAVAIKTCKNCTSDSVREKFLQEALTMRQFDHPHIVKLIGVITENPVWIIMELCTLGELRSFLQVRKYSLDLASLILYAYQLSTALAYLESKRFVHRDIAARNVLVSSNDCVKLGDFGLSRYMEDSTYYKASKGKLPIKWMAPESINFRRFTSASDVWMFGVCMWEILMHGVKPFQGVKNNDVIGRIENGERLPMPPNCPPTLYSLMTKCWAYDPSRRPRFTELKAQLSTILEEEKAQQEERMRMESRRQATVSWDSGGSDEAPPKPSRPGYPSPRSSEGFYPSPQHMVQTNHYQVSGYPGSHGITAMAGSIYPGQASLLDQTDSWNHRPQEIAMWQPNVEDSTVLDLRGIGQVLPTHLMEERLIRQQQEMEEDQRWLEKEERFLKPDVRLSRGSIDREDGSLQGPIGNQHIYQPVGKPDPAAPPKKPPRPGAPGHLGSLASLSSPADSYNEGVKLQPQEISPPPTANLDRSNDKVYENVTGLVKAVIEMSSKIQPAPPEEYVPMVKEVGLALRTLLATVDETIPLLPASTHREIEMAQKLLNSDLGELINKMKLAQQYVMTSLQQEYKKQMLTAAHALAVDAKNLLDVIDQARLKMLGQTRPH
Sequence of Fibroblast growth factor 2 (Homo sapiens) (P09038 whole entry, looked up): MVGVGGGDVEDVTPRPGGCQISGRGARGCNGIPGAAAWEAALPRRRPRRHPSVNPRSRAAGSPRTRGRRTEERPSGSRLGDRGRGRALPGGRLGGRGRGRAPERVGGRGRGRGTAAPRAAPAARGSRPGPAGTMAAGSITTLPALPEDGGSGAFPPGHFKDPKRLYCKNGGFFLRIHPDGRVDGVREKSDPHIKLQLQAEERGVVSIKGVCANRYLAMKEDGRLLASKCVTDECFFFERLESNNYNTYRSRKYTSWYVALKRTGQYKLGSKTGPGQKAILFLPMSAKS
Sequence of Concanavalin-A (Canavalia ensiformis) (P02866 whole entry, looked up): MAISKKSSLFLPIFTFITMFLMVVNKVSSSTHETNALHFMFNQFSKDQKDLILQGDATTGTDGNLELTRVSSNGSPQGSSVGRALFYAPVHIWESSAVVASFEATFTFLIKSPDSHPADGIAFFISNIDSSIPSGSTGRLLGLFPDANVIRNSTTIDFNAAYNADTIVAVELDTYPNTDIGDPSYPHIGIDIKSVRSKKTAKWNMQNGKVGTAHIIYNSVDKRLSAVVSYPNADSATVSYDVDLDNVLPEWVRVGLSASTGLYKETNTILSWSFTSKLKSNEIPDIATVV
Sequence of Follistatin (Homo sapiens) (P19883 whole entry, looked up): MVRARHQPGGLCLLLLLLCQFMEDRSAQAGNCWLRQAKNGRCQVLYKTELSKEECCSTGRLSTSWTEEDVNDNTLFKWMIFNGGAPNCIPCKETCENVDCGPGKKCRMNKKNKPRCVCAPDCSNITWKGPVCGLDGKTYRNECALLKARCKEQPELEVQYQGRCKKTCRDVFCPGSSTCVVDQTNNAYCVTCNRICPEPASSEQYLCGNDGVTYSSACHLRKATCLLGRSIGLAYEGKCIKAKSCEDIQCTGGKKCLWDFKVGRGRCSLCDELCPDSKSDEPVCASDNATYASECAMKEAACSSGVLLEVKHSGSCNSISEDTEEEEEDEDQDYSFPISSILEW
Sequence of Albumin (Bos taurus) (P02769 whole entry, looked up): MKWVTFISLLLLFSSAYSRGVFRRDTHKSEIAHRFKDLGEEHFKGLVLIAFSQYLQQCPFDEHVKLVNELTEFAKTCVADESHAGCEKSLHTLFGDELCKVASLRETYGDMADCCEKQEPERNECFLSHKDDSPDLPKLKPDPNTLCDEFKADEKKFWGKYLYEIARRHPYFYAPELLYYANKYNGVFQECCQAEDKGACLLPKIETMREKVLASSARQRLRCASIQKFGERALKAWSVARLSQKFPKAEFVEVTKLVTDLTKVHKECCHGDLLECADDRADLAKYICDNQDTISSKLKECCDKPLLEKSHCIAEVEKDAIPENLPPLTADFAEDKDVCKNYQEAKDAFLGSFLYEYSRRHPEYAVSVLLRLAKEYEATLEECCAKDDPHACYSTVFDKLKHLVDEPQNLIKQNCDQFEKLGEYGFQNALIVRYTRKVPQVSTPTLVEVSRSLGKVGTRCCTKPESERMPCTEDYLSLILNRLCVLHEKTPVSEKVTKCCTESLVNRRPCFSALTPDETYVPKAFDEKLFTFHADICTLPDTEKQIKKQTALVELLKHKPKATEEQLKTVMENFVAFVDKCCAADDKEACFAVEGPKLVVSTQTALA

SMILES | composite z-score (Albumin (Bos taurus)) | composite Z-score [1] | composite z-score [2] | composite z-score [3] | composite z-score [4] | composite z-score [5] | composite z-score [6] | composite z-score (Sam68 (KHDRBS1)) | composite z-score [7] | composite z-score [8] | composite z-score [9] | composite z-score [10] | composite z-score [11] | composite z-score [12] | composite z-score [13] | composite z-score [14] | z-score [15] | composite z-score (Lefty1) | composite z-score [16] | z-score [17]
C/C=C/[C@@H](CCn1cc(CCO[Si](C(C)C)(C(C)C)C(C)C)nn1)[Si](C)(C)c1ccc(OC)cc1 | -1.72 | -0.535 (inactive) | -0.337 | -0.234 | -0.609 | -0.49 | -0.0321 | -1.07 | -1.8 | -2.84 | -0.588 | -0.668 | -0.168 | -1.56 | -2.11 | -0.888 | 4.63 | -1.16 | -2.08 | -2.45 (inactive)
CC(CO)N1C(=O)[C@@H]2C3C(=O)OCCC/C=C\[C@H]3OC23C=CCN(Cc2ccccc2)C(=O)[C@@H]13 (stereo not given in full) | -0.656 | -0.427 (inactive) | -0.189 | -0.177 | 0.866 | -0.255 | -0.285 | -0.164 | -1.64 | -2.2 | -1.18 | -1.47 | -0.55 | -1.52 | -0.742 | -0.426 | 0.935 | -0.532 | -1.54 | -1.56 (inactive)
C=CCN1C(=O)[C@@]2(O[C@@H](CCn3cc(CCO)nn3)[C@H]([Si](C)(C)c3ccc(OC)cc3)[C@H]2C)c2cc(N3C(=O)c4cccc5cccc3c45)ccc21 | 0.681 | -0.128 (inactive) | -0.0299 | -0.0703 | 0.455 | 0.249 | 0.15 | 0.966 | 0.0449 | 1.09 | 0.29 | 0.511 | 0.608 | 0.807 | 0.816 | 0.973 | -1.38 | 0.537 | 1.1 | -1.96 (inactive)
CO[C@H]1O[C@H](CO)[C@@H](OC(=O)Nc2ccccc2)[C@H](OC(=O)Nc2ccc3c(c2)OCO3)[C@H]1OC(=O)Nc1ccc2c(c1)OCO2 | 0.06 | 0.219 (inactive) | 0.224 | -0.0289 | 0.599 | 2.14 | 0.294 | 1.29 | -0.494 | 1.18 | 1.75 | 1.19 | 2.04 | 0.172 | 0.612 | -0.0687 | 0.316 | 0.345 | 0.571 | -1.63 (inactive)
CC(C)C[C@@H]1NC(=O)[C@@H]2C[C@H](C(=O)NCCCCCNC(=O)CS)[C@H](c3cccc(OCCO)c3)N2C1=O | -1.16 | 0.262 (inactive) | 0.0469 | -0.0624 | 0.588 | 1.47 | -0.383 | 1.31 | 0.767 | 1.18 | 2.82 | 1.18 | 1.35 | 0.837 | 1.38 | 1.3 | -0.018 | 1.13 | 1.23 | -2.15 (inactive)
C[N+](C)(C)CCCC[C@@H]1NC(=O)[C@H]2C[C@@H](C(=O)NCCCCCN)[C@@H](c3cccc(OCCO)c3)N2C1=O | 0.913 | 0.268 (inactive) | 0.23 | -0.0633 | 0.801 | 2.41 | 1.34 | 0.965 | -0.0742 | 1.13 | 2.45 | 1.07 | 0.535 | 0.789 | 1.19 | 0.327 | -0.102 | 0.17 | 1.1 | -0.714 (inactive)
COc1ccc([Si](C)(C)[C@@H]2[C@@H](CC(=O)N3CCC[C@H]3CO)O[C@]3(C(=O)N(Cc4ccc(I)cc4)c4ccccc43)[C@H]2C)cc1 | -1.32 | -0.36 (inactive) | -0.0328 | -0.0707 | -0.0226 | 0.713 | 0.147 | 1.32 | 1.06 | 1.19 | 1.14 | 0.989 | 0.178 | 0.584 | 1.34 | 1.56 | 1.05 | 1.12 | 1.07 | -0.765 (inactive)
C=CCC1(CC=C)C[C@H]2CO[C@H](c3ccc(OC)cc3)N2C1=O | -1.14 | -0.258 (inactive) | -0.154 | -0.155 | 0.448 | -0.348 | 0.157 | -0.082 | 1.3 | 0.0736 | 0.413 | -0.154 | -0.256 | -0.78 | 1.23 | 0.15 | 1.31 | 0.458 | 1.28 | -1.13 (inactive)
O=C(NCC(F)(F)F)[C@@H]1c2ccccc2C(=O)N(C2Cc3ccccc3C2)[C@H]1c1ccc(CO)cc1 | 0.0975 | -1.34 (inactive) | -0.0362 | -0.0907 | 0.414 | -0.0023 | 0.386 | -0.945 | -1.3 | -1 | -1.02 | -0.801 | -0.26 | -1.58 | -0.871 | -0.485 | 2.62 | -1.25 | -2.05 | -1.04 (inactive)
